Test results from PubChem BioAssay AID618 (Sanford-Burnham Center for Chemical Genomics, 2007).
Among all 87,000 compounds or so, about 540 (0.62%) were called active. How the calls were made is not given here. The full list was thinned out, with actives kept by preference. Measured potencies and affinities stand elsewhere.

assay: MT1-MMP gene expression reporter suppression – cell-based, luciferase reporter, luminescence (AID 618); settings: MT1-MMP promoter luciferase reporter cells;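 further: actives suppress MT1-MMP promoter-driven transcription so potencies describe inhibitors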

outcome, inactive:
CC(C)(C)c1ccc(C2(C)NC(=O)N(CC(=O)Nc3ccc4c(c3)OCO4)C2=O)cc1 (stereo not given)
O=C(Cn1nnc(-c2ccc(Cl)cc2)n1)NC1CCN(Cc2ccccc2)CC1
COc1cc(C2C(C#N)=C(C)NC3=C2C(=O)CC(C)(C)C3)cc(OC)c1O (stereo not given)
CC(=O)Nc1cccc(Oc2ccc(-c3noc(C)n3)cc2)c1
CC(=O)Nc1c2c(nn1-c1ccc(C)cc1C)CSC2
Cn1c(=O)c2c(nc(NCc3ccccc3)n2Cc2ccc(F)cc2)n(C)c1=O
O=C(CCCOc1ccc(Cl)cc1Cl)N1CCN(c2ccccn2)CC1
CCOC(=O)c1sc(Nc2ccc(C)cc2C)nc1C
Cn1c(=O)c2c(nc(NCCc3ccccc3)n2Cc2ccc(F)cc2)n(C)c1=O
Cc1nnc2n(C3CCCCC3)c(=O)c3c4c(sc3n12)CCC4
CCOC(=O)CN(C(=O)Cn1nnc2ccccc21)C(C(=O)NCCOC)c1ccccc1C (stereo not given)
COC(=O)c1c(O)c2ccccc2[nH]c1=O
COc1ccc2sc(NC(C)=O)nc2c1
N#Cc1cc(N)c(Nc2ccccc2)cc1C#N
CC(C)NC(=O)c1ccccc1NC(=O)c1ccccc1N(C)S(C)(=O)=O
CC(C)(C)c1ccc(OCc2nc(-c3ccccn3)no2)c(Br)c1
CCOC(=O)c1[nH]c(C)c(C(=O)OCC(=O)N2CCc3ccccc32)c1C
CCOc1cc(/C=N/N=C(/N)c2nonc2N)cc(Br)c1OCc1ccc(Cl)cc1
Cc1ccnn1CCSCC(=O)O
CCOc1ccc2nc(NC(=O)c3cnc(C)cn3)sc2c1
O=C(CCCC(=O)N(CC(=O)NC1CCCC1)Cc1ccccc1)Nc1ccccn1
Cc1ccc(-c2cc(=O)[nH][nH]2)c(C)c1
COc1cc(C(=O)N/N=C\c2ccccc2)c([N+](=O)[O-])c(OC)c1OC
COc1ccc(C(=O)Nc2nc3ccccc3[nH]2)cc1OC
COC(=O)C(C(=O)Nc1ncccn1)C1CCCCCC1 (stereo not given)
COC(=O)CCS(=O)(=O)c1nc(-c2ccccc2)cc(C(F)(F)F)n1
O=C(c1cc(-c2cccs2)nc2ccccc12)N1CCN(S(=O)(=O)c2cccc(F)c2)CC1
COCCN1C(=O)c2ccccc2C(C(=O)NCCCN2CCCC2)C1c1c[nH]c2ccccc12 (stereo not given)
NS(=O)(=O)c1ccc(CNC(=O)C2CCCCC2)cc1
COC(=O)c1sc(NC(=O)c2cc3c(s2)CCCC3)nc1C
Cc1noc(C)c1CSc1nnc2scc(-c3ccc(Cl)cc3)n12
CCSC1=C(C#N)C(c2ccccc2C)CC(=O)N1 (stereo not given)
COC(=O)C(C)Oc1ccc(=O)[nH]n1 (stereo not given)
COc1ccccc1N1CCN(C(=O)CSc2nc(-c3ccco3)cc(C(F)(F)F)n2)CC1
COc1ccc(/C=N/n2c(N)nc3ccccc32)cc1OC
c1cc(-c2nc3cc(Cc4ccc5oc(-c6ccncc6)nc5c4)ccc3o2)ccn1
CC(=O)NC(C1C(=O)CC(C)(C)CC1=O)(C(F)(F)F)C(F)(F)F
CCCC(=O)Nc1cnc(NC(=O)c2cccc(F)c2)cc1C
Cn1c(C(=O)N2CCCC(C(=O)NCCc3ccccc3)C2)cc2sccc21 (stereo not given)
O=C(Oc1ccc(-c2ccccc2)cc1)N1CCOCC1
c1ccc(OCCSc2nnnn2-c2ccccc2)cc1
CCOC(=O)C1=C(C)NC(=O)NC1c1ccccc1Cl (stereo not given)
COc1ccc(C(=O)Nn2c(SCC(=O)c3ccccc3)nc3ccccc3c2=O)cc1
COCCOC(=O)c1[nH]c2c(c1C)C(=O)CC(c1ccc(N(C)C)cc1)C2 (stereo not given)
Cc1oc(C)c(C(=O)Nc2ccc(CC(=O)O)cc2)c1C(=O)Nc1ccc(CC(=O)O)cc1
Cc1ccc(Cl)cc1NC(=O)CCC(=O)Nc1cc(Cl)ccc1C
CC(C)CCNC(=O)C1C2C=CC3(CN(Cc4ccccc4Cl)C(=O)C13)O2 (stereo not given)
CC(C)n1c(-c2ccc(N(C)C)cc2)nc2ccccc21
O=C(Cn1c(NCCO)nc2ccccc21)c1cccs1
c1ccc(C2C3=C(CCCC3)Nc3ncnn32)cc1 (stereo not given)
COc1ccc(-c2noc(-c3ccc4c(c3)OCO4)n2)cc1
CCOC(=O)C(NS(=O)(=O)c1ccc(Br)cc1)C(C)C (stereo not given)
Cc1nc2ccccc2n1CC(=O)OCC(=O)Nc1ccc2c(c1)OCCO2
CCCc1[nH]n(-c2nc3ccccc3s2)c(=O)c1C=NCC(C)C
NC(=O)C1CCN(C(=O)c2cc3ccccn3n2)CC1
O=C(O)CN1C(=O)Nc2ccc(Br)cc2C1c1ccccc1 (stereo not given)
COc1ccc(C2=NN(CN3C(=O)C(=O)c4ccccc43)C(c3ccc(C)cc3)C2)cc1 (stereo not given)
Nc1cc(N)cc(-c2nc3ccccc3o2)c1
CN(C)C(=O)CCc1nc(-c2ccc(C(C)(C)C)cc2)no1
COc1cc(NC(=O)CN(c2ccc(C)cc2)S(=O)(=O)c2c(C)nn(C)c2C)cc(OC)c1
COc1ccccc1-c1coc2c(CN3CCN(CCO)CC3)c(O)ccc2c1=O
CCCCC(=O)c1ccc(O)cc1O
COc1ccc(Cc2nnc3n2N=C(c2cc4ccccc4o2)CS3)cc1OC
O=S(=O)(c1cccc(-c2nc3n(n2)Cc2ccccc2-3)c1)N1CCCC1
Cc1ccc(O)c(N=CC2=C(O)c3ccccc3C2=O)c1
CCOC(=O)c1sc2nc(C)cc(C)c2c1N
O=C(CN(CC1CCCO1)C(=O)CCC(=O)Nc1nccs1)NCc1ccc2c(c1)OCO2 (stereo not given)
CC1CCc2nc(NC(=O)CN3CCOCC3)sc2C1 (stereo not given)
O=S(=O)(c1ccc(Br)cc1)N1CCCN(Cc2ccccc2F)CC1
COc1ccc(OC)c(S(=O)(=O)NCCO)c1
O=C(Nc1ccccc1)NC1CC2CCC(C1)N2Cc1nnnn1Cc1ccc2c(c1)OCO2 (stereo not given)
Cc1c(C(=O)N2CCN(S(C)(=O)=O)CC2)oc2ccccc12
CCCN1Cc2cccc(C(=O)NCc3ccc4c(c3)OCO4)c2C1=O
Cn1c(=NC(=O)CN2C(=O)C3CC=CCC3C2=O)sc2ccccc21 (stereo not given)
O=C1N(Cc2ccccc2F)c2ccccc2C12OCCCO2
O=c1cc(O)c(-c2ccccc2Cl)c(Cl)[nH]1
COc1ccc(Br)c(C(=O)Nn2c(C)nc3ccccc3c2=O)c1
CCOc1ccc(-c2nc(-c3ccccc3)no2)cc1OCC
O=C(Oc1ccnc2cc(Cl)ccc12)N1CCOCC1
O=C(CSc1nnc(-c2ccccc2)n1Cc1ccco1)Nc1ccc(S(=O)(=O)N2CCCC2)cc1
CCCC1(C(=O)OC)NC(c2cc(OC)c(OC)c(OC)c2)C2C(=O)N(CC)C(=O)C21 (stereo not given)
O=C(NCCCn1ccnc1)c1cc2c(s1)CCCCC2
COc1ccc(C(=O)Nc2ccccc2C(=O)NCCN2CCOCC2)cc1
O=C(NCc1ccccc1)c1ccc(Oc2ccc(C(=O)NCc3ccccc3)cc2)cc1
Cc1oc2c(c1C(=O)Nc1cccc(C(=O)O)c1)CCCC2
CCOC(=O)CSc1nc(C)c2ccc(C)cc2n1
COc1ccc(Nc2nc(C)c3ccccc3n2)cc1
OC(CN1C2=NCCN2c2ccccc21)c1ccc(Br)cc1 (stereo not given)
Cc1cc(Oc2ccc(C(C)(C)C)cc2)nc(N2CCOCC2)n1
Cc1cc(N2CCCC2=O)cc(C)c1S(=O)(=O)NCCOc1ccc(C(C)(C)C)cc1
CC(C)(C)Nc1nc(NCc2cccnc2)nc(N2CCOCC2)n1
C=CCSc1nnc(-c2ccc(Cl)cc2Cl)o1
COc1ccc(C(=O)N2CCc3cc(OC)c(OC)cc3C2)cc1OC
CCc1nnc(NC(=O)CSc2nc3c(cc2C#N)CCCC3)s1
CN(C)c1ccc(C(=O)C(O)c2ccccc2)cc1 (stereo not given)
COc1ccc(N=C2SCC(=O)N2c2ccc(OC)cc2)cc1
Cc1ccc2nc(/C(C#N)=C\c3ccc(N4CCOCC4)o3)[nH]c2c1
O=C1C(C=Nc2ccccc2O)=C(O)c2ccccc21

outcome, active:
CCOC(=O)c1nn(-c2ccc3c(c2)CCN3C(C)=O)cc1O
O=C(Nc1ccc(N2CCOCC2)cc1)c1cnsn1
COc1ccc(CCNc2nnc(Sc3nnnn3-c3ccccc3)s2)cc1OC
COCCn1c(C)cc(C(=O)CSc2nnc(C)s2)c1C
O=C(CCl)Nc1cc(-c2ccccc2)nn1-c1ccccc1
O=C(c1cccs1)c1no[n+]([O-])c1C(=O)c1cccs1
COc1ccc(-c2cc(N)n(S(=O)(=O)c3c(F)c(F)c(F)c(F)c3F)n2)cc1OC
c1ccc2nc(-c3nc4ccccc4[nH]3)ccc2c1
Fc1ccc(-c2nc3n(n2)Cc2ccccc2-3)cc1
CC1=CC(C)(C)N(S(=O)(=O)c2ccc(C)cc2)c2ccc(C)cc21
COc1ccc2c(=O)c(-c3nc(C)cs3)coc2c1
CCC(=O)Nc1cc2nn(-c3ccccc3)nc2cc1Cl
Cc1csc(NC(=O)c2cc3c(s2)CCC3)n1
OCCN1CCN(CCCN2c3ccccc3Sc3ccc(C(F)(F)F)cc32)CC1
Cc1c(C(=O)OC2CCCC2)[nH]c2c1C(=O)CC(c1ccco1)C2 (stereo not given)
Cc1nnc(NC(=O)c2sc3ccccc3c2Cl)s1
c1c2c(cc3sc(N4CCCCC4)nc13)OCO2
